Screening results as filed in PubChem BioAssay.
KCNH2 3.1 inh: KCNH2 3.1 (human) potassium channel inhibition; U2OS KCNH2 3.1, thallium flux FluxOr; stronger effect = lower value; activity change, % (tested at about 1.8 µM); 340,000 tested, 0.95% active; AID 720553;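 active means maximum activity change below -70%; inconclusive means maximum activity change from -70% to -50%; inactive means maximum activity change above -50%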;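 further: thallium influx rate constant from kinetic fluorescence after stimulation buffer; on the % scale 0 is the no-effect control and ±100 the full control effect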
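Channel expression came from 3.1 mutant virus (1.77 x 10^8 /mL) applied to suspended U2OS cells for 4 h. Flux was tracked with FluxOr dye plus Red40 quencher, and kinetic rate constants normalized to controls.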
KB-3-1 cytotox: KB-3-1 parental cell cytotoxicity; Potency, µM (doses to about 46.1 µM), most hits filed as cytotoxic; KB-3-1 viability, CellTiter-Glo ATP luminescence, 72 h; 400,000 tested, 1.4% active; further: potency means the concentration at half of the fitted maximal effect; on the % scale 0 is the no-effect control and ±100 the full control effect; nearly all actives have a fitted effect of over 60% in size
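Screening of KB-3-1 cells (DMEM, 10% FBS, phenol-red free) ran from lowest to highest compound concentration; after 72 h at 37 °C viability was read luminescently and curves fitted.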
KCNH2 WT inh: KCNH2 (human, wildtype) channel inhibition. Q12809. U2OS, BacMam KCNH2, thallium flux FluxOr; stronger effect = lower value. activity change, % at 1.84 µM. 340,000 tested, 0.37% active. AID 720551;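 active means maximum activity change below -70%; inconclusive means maximum activity change between -70% and -50%; inactive means maximum activity change above -50%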; further: on the % scale 0 is the no-effect control and ±100 the full control effect
Target sequence (Q12809 whole entry, looked up): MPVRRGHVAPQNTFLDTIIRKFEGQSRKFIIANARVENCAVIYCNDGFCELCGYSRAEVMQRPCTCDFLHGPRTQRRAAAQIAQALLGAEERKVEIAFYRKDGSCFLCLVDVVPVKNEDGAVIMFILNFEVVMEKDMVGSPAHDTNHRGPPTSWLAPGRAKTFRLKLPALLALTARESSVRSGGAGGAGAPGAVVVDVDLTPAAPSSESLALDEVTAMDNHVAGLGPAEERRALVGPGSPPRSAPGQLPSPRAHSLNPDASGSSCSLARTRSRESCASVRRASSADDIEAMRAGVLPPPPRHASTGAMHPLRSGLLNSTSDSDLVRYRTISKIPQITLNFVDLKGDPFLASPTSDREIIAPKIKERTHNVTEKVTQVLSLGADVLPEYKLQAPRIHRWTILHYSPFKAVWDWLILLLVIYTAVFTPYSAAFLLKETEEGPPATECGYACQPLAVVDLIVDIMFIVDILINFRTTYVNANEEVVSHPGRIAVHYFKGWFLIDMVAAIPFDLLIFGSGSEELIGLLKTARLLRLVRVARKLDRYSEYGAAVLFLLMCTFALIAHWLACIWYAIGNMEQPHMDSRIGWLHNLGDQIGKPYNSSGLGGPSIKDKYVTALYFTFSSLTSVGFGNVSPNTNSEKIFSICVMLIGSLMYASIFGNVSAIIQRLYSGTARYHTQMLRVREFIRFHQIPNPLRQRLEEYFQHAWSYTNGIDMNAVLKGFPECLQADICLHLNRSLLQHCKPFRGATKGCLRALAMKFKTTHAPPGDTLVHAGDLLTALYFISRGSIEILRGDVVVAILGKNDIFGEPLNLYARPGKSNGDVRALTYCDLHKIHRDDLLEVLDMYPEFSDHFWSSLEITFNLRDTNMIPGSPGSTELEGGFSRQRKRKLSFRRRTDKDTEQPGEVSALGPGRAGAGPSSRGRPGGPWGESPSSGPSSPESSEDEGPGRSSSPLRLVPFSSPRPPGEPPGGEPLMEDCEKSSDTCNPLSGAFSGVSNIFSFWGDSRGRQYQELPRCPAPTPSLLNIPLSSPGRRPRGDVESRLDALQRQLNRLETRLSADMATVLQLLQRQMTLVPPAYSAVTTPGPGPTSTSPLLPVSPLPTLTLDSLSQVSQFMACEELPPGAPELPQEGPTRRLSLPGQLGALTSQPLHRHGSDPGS
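U2OS cells were transduced with wild-type KCNH2 virus (2.03 x 10^8 / mL) for 4 h at room temperature, then cultured overnight at 37 C. Thallium flux was read with FluxOr dye. Rate constants were normalized to DMSO controls.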
MCF10A rerep: inducers of DNA re-replication in MCF 10A breast cells; MCF 10A DNA re-replication, Hoechst nuclear intensity, 48 h; Potency, µM (titrated, usually from 46.1 µM), inactives show top-dose activity, positive = re-replication, actives largely listed as activators; 350,000 tested, 2.9% active; AID 624296; further: potency means the concentration at half of the fitted maximal effect; % of control where 0% means no effect; nearly all actives have a fitted effect of over 50% in size
KB-V1 MDR tox: kills drug-selected multidrug resistant KB-V1 cells. 400,000 tested, 3.4% active. KB-V1 MDR cells viability, CellTiter-Glo, 72 h. Potency, µM (titrated, usually from 46.1 µM), most hits filed as cytotoxic; further: potency means the concentration at half of the fitted maximal effect; on the % scale 0 is the no-effect control and ±100 the full control effect; nearly all actives have a fitted effect of over 60% in size
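Cytotoxicity toward P-gp-expressing KB-V1 cells was determined as loss of CellTiter-Glo luminescence after 72 h at 37 degrees C. Compounds were tested in quantitative HTS format across a concentration range, with curves fitted to normalized data.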
SW480 rereplic: inducers of DNA re-replication in SW480 colon cancer cells; SW480 DNA re-replication, Hoechst DNA content imaging, 48 h; Potency, µM (titrated, usually from 46.1 µM), without a hit: at the top dose re-replication activation, most hits filed as activators; 340,000 tested, 1.8% active; further: potency means the concentration at half of the fitted maximal effect; % of control where 0% means no effect; nearly all actives have a fitted effect of over 55% in size
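Cells (250 per well) received 23 nL compound or DMSO by pin tool and were kept 48 hr at 37 C, 5% CO2. Nuclei were then stained with Hoechst for 40 min and scanned for DNA content.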
The depositor's hits bear a star; [ ] = another dose, or the depositor's remark. This is a sample that favours compounds with a hit; in the whole collection about 7.6% have one here. Unless noted, the call rests on the fitted dose curve; in most records, active means well fitted curve in the direction sought with a large enough effect; inconclusive means small, poorly fitted or top-dose-only effect, or another doubt; inactive means no such curve, though single readings can be large; an effect the other way counts as inactive or inconclusive.

Results for Nc1ccc(Sc2nc3ccccc3[nH]2)cc1 ?
KCNH2 3.1 inh: 7; KB-3-1 cytotox: inconclusive; KCNH2 WT inh: -84*; MCF10A rerep: 19%[9.22 µM]; KB-V1 MDR tox: inactive; SW480 rereplic: 9%

Results for CCOc1c(OC(C)=O)ccc(/C=C/c2ccc3cccc(OC(C)=O)c3n2)c1[N+](=O)[O-] ?
KCNH2 3.1 inh: 4; KB-3-1 cytotox: inconclusive; KCNH2 WT inh: 4; MCF10A rerep: inconclusive; KB-V1 MDR tox: 12µM*; SW480 rereplic: inconclusive

Results for CCCNC(=O)c1ccc2c(=O)c(O)c(-c3ccc(F)cc3)[nH]c2c1 ?
KCNH2 3.1 inh: 4; KB-3-1 cytotox: inconclusive; KCNH2 WT inh: -1; MCF10A rerep: -3%; KB-V1 MDR tox: inactive; SW480 rereplic: 5%

How did O=C(Nc1ccc(Cl)c([N+](=O)[O-])c1)C(NCCCO)c1ccccc1 (stereo not drawn) do in these assays?
KCNH2 3.1 inh: -1; KB-3-1 cytotox: inactive; KCNH2 WT inh: -17; MCF10A rerep: inconclusive; KB-V1 MDR tox: inactive; SW480 rereplic: -1%

Results for CCOc1ccc(S(=O)(=O)N(C)c2ccc(OCC(=O)NCCc3ccc(OC)cc3)cc2)cc1 ?
KCNH2 3.1 inh: 7; KB-3-1 cytotox: inactive; KCNH2 WT inh: -3; MCF10A rerep: 14%; KB-V1 MDR tox: inactive; SW480 rereplic: 13%

How did CC(C)NC(=O)CC(=O)Nc1ccc2nc3n(c(=O)c2c1)CCCCC3 do in these assays?
KB-3-1 cytotox: inactive; KB-V1 MDR tox: inconclusive

What do the screens show for `COc1ccc(-c2nnc(NC(=O)c3ccc([N+](=O)[O-])o3)o2)c(OC)c1`?
KCNH2 3.1 inh: 3; KB-3-1 cytotox: inactive; KCNH2 WT inh: 5; MCF10A rerep: 8.2µM*; KB-V1 MDR tox: inconclusive; SW480 rereplic: 16µM*

What do the screens show for `N=c1n(CC(=O)c2cccc([N+](=O)[O-])c2)c2ccccc2n1Cc1ccccc1`?
KCNH2 3.1 inh: -47; KB-3-1 cytotox: inactive; KCNH2 WT inh: -4; MCF10A rerep: inconclusive; KB-V1 MDR tox: inconclusive; SW480 rereplic: inconclusive

How did COc1cccc(-c2c(-c3cc(OC)cc(OC)c3)n(C)c3ccc(-c4cnc(OC)nc4)cc23)c1 do in these assays?
KCNH2 3.1 inh: 0; KB-3-1 cytotox: 13µM*; KCNH2 WT inh: 13; MCF10A rerep: inconclusive; KB-V1 MDR tox: inconclusive; SW480 rereplic: 2%

How did Cc1ccc(N(C)C(=O)C2CCCN2S(=O)(=O)c2ccc3c(c2)n(C)c(=O)c(=O)n3C)cc1 (stereo not drawn) do in these assays?
KCNH2 3.1 inh: 6; KB-3-1 cytotox: inactive; KCNH2 WT inh: -1; MCF10A rerep: 14%; KB-V1 MDR tox: inconclusive; SW480 rereplic: 5%

Results for COc1ccc(NC(=O)Nc2cccc([N+](=O)[O-])c2)cc1Cl ?
KCNH2 3.1 inh: -6; KB-3-1 cytotox: inactive; KCNH2 WT inh: -7; MCF10A rerep: inconclusive; KB-V1 MDR tox: 15µM*; SW480 rereplic: -1%

How did O=C(COc1ccccc1C(=O)Nc1ccccc1)Nc1cccc(Br)c1 do in these assays?
KB-3-1 cytotox: inactive; KB-V1 MDR tox: inactive

Results for O=C(c1ccccc1F)N1CCN(c2ccc([N+](=O)[O-])c(NCc3cccnc3)c2)CC1 ?
KCNH2 3.1 inh: 3; KB-3-1 cytotox: inactive; KCNH2 WT inh: 4; MCF10A rerep: 24%; KB-V1 MDR tox: inactive; SW480 rereplic: 3%

How did Cc1cc2oc(=O)cc(CN3CCN(Cc4ccccc4)CC3)c2cc1Cl do in these assays?
KCNH2 3.1 inh: -9; KB-3-1 cytotox: inconclusive; KCNH2 WT inh: 11; MCF10A rerep: 8%; KB-V1 MDR tox: inactive; SW480 rereplic: 1%

Results for CCOCc1c(C(=O)NC2=Nc3ccccc3NC(CC)=C2C(=O)OCC)oc2ccccc12 ?
KCNH2 3.1 inh: -18; KB-3-1 cytotox: inconclusive; KCNH2 WT inh: -1; MCF10A rerep: 10µM*; KB-V1 MDR tox: inconclusive; SW480 rereplic: 21µM*

How did Cc1cccc(N2CCN(S(=O)(=O)c3ccc(-c4cnc(C5CC5)o4)cc3)CC2)c1C do in these assays?
KB-3-1 cytotox: inactive; KB-V1 MDR tox: inactive

How did Cc1ccc(OCc2cc(C(=O)N(C)Cc3nccn3C)no2)cc1C do in these assays?
KCNH2 3.1 inh: 5; KB-3-1 cytotox: inactive; KCNH2 WT inh: -21; MCF10A rerep: 2%; KB-V1 MDR tox: inactive; SW480 rereplic: inconclusive
